Reference: PubChem BioAssay AID2401 (Southern Research Specialized Biocontainment Screening …, 2010)
The campaign covered roughly 2,200 compounds. About 530 (24%) were called active.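 Rule for the calls: active = inhibition above a set limit at one or more concentrations of the dose series; inactive = inhibition under that limit at every dose.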 Only a sample is shown. Where a call stands in place of a potency, no number is given. Potency and affinity values are given separately.

Assay: S. Typhimurium nonspecific reporter signal inhibition – Salmonella Typhimurium, GFP fluorescence, counter-screen for PhoP regulon inhibitor project, dose response (AID 2401);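 note: S. typhimurium with Mg-insensitive nmpC-GFP reporter grown at 10 µM Mg2+; drop in reporter fluorescence reflects general culture growth inhibition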
Conditions: 4 h; series mostly up to 150 µM

Row | Structure (SMILES) | outcome
1 | COc1ccc(-c2cc(C(=O)Nc3ccc(S(=O)(=O)Nc4ncccn4)cc3)c3ccccc3n2)cc1 | inactive
2 | Nc1nc(C2CCCCC2)cs1 | inactive
3 | Clc1ccc(-n2ncc3c(NCc4cccs4)ncnc32)cc1 | inactive
4 | CC(C)Cc1nc2ccc(N)cc2[nH]1 | inactive
5 | COc1cccc(-c2nnc3sc(-c4ccc(C)cc4)nn23)c1 | inactive
6 | Cc1nc2c(C(=O)NCCC(C)C)c[nH]n2c(=O)c1Cc1ccccc1F | inactive
7 | CC(C)(C)NC(=O)CSc1nnc(-c2ccncc2)o1 | inactive
8 | CCCCCCC(=O)N(O)C1CC(=O)N(c2ccc(C)cc2)C1=O (stereo unspecified) | inactive
9 | O=C(c1ccco1)[C@@H]1[C@@H]2C(=O)N(c3ccc(F)cc3)C(=O)[C@@H]2[C@H]2C=Cc3ccccc3N21 | inactive
10 | CCC(=O)NC1=C(NC(C)c2ccccc2)C(=O)c2ccccc2C1=O (stereo unspecified) | inactive
11 | O=S(=O)(c1ccc(NC(=S)Nc2ccc3c(c2)OCO3)cc1)N1CCOCC1 | inactive
12 | Nc1ccc(N(c2ccccc2)c2ccc(N)cc2)cc1 | inactive
13 | CSc1nsc(SCC(=O)Nc2ccc(C(C)=O)cc2)n1 | inactive
14 | O=C(Cc1cccs1)N(c1ccccc1)C1C=CS(=O)(=O)C1 (stereo unspecified) | inactive
15 | O=C(OCC(=O)c1ccc(S(=O)(=O)N2CCCC2)cc1)C1=COCCO1 | inactive
16 | NNC(=S)Nc1ccc(Cl)cc1 | inactive
17 | COc1ccc2cc(C#N)c(NC(C)C)nc2c1 | inactive
18 | NC(=S)c1cc2ccc(O)cc2oc1=O | inactive
19 | Cc1ccc(NC(=S)NCCc2ccccc2)c(C)c1 | inactive
20 | CNC(=O)CSc1nnc(-c2cccnc2)n1CCc1ccccc1 | inactive
21 | COc1nc(N(c2ccccc2)c2ccccc2)nc(-n2ccnc2)n1 | inactive
22 | COc1cc(CNc2ccc(CNc3ncn[nH]3)cc2)ccc1OCc1ccccc1 | inactive
23 | CCc1cccc(NC(=O)CCCSc2nc3ccccc3[nH]2)c1 | inactive
24 | CC(C)Nc1cc(C(F)(F)F)nc(-c2ccccn2)n1 | inactive
25 | O=C1c2ccccc2C(=O)N1Cc1nc(-c2ccccn2)no1 | inactive
26 | S=c1nc(-c2ccccc2)oc2c1CCCC2 | inactive

Row | Structure (SMILES) | outcome
27 | c1ccc(-c2ncnc3nc4n(c23)CCC4)cc1 | inactive
28 | O=C(Nc1cccc2ccccc12)OC1C=CS(=O)(=O)C1 (stereo unspecified) | inactive
29 | Cc1cccc(-n2c(SCC(N)=O)nc3c(c2=O)C2(CCCC2)Cc2ccccc2-3)c1 | inactive
30 | COc1ccc(Nc2nc(-c3cccc([N+](=O)[O-])c3)nc3ccccc23)cc1 | inactive
31 | C=CCSc1nnc(-c2ccc(Cl)cc2Cl)o1 | inactive
32 | c1ccc(-c2nnc(SCCC3OCCCO3)o2)cc1 | inactive
33 | COc1ccc(S(=O)(=O)n2nc(OC(=O)c3ccccc3Br)cc2N)cc1 | inactive
34 | COc1ccc(N(C(=O)CCl)C(C(=O)NCCc2ccccc2)c2cccs2)cc1 (stereo unspecified) | inactive
35 | CCC(=O)c1ccc(OCC(O)CNCc2ccc(F)cc2)cc1 (stereo unspecified) | inactive
36 | COc1cccc(OCC(O)CN2CCN(c3ccccn3)CC2)c1 (stereo unspecified) | inactive
37 | COc1ccc(NC2=Nc3cccc4cccc2c34)cc1 | inactive
38 | COc1ccc(C2=C(Nc3ccc(C)cc3)c3ccccc3C2=O)cc1 | inactive
39 | Cc1cc(Nc2ccccc2)nc2cc(O)ccc12 | inactive
40 | Cc1cc(=O)oc2cc(OCC(O)CN3CCc4ccccc4C3)ccc12 (stereo unspecified) | inactive
41 | C=CCN(C(=O)c1cccc(S(=O)(=O)N2CCN(C)CC2)c1)c1nc(-c2ccccc2)cs1 | inactive
42 | O=C(O)CCc1nnc2n(Cc3ccc(F)cc3)c(=O)c3ccccc3n12 | inactive
43 | Cc1nc(-c2ccccn2)sc1C(=O)Nc1ccc(F)cc1F | inactive
44 | CN(C(=O)/C=C/c1ccccc1)C1CCS(=O)(=O)C1 (stereo unspecified) | inactive
45 | COc1ccccc1N1CCN(c2ccc(-c3ccccc3)nn2)CC1 | inactive
46 | COc1cc(CNCc2ccccn2)ccc1OCC(=O)NC(C)(C)C | inactive
47 | Cc1ccc(NS(=O)(=O)c2ccccc2)c2c1CC(C)(C)O2 | inactive
48 | Cc1cc(C)nc(N(C#N)C(C)C(=O)N(C)C)n1 (stereo unspecified) | inactive
49 | Cc1cc2cc(CCNC(=O)c3cccs3)c(=O)[nH]c2cc1C | inactive
50 | Cc1ccc(C(=O)Nc2ccccc2C(N)=O)o1 | inactive
51 | COc1cccc(Cn2cnc3c(NS(=O)(=O)c4cccc(Cl)c4Cl)c(C)c(C)cc32)c1 | inactive
52 | CC(C)(C)c1ccc(NC(=O)COC(=O)c2ccc([N+](=O)[O-])s2)cc1 | inactive

Row | Structure (SMILES) | outcome
53 | Cc1[nH]c2ccccc2c1C(=O)CN1CCSCC1 | inactive
54 | Cc1cc(=O)oc(C)c1C(=O)NCc1cccnc1 | inactive
55 | Cc1nn(CCOc2ccccc2)c(=O)n1-c1ccc(F)cc1 | inactive
56 | Cc1cccc(OCC(=O)NNc2c3ccccc3nc3ccccc23)c1 | inactive
57 | O=C(NCc1ccco1)c1c2c(nc3ccccc13)CCC2 | inactive
58 | Cc1cccc(NC(=O)Cn2c(/C=C/c3ccccc3)nc3ccccc32)c1 | inactive
59 | Cc1ccc(C(=O)NNc2c3ccccc3nc3ccccc23)cc1 | inactive
60 | Cc1ccc(CSCc2nc3ccccc3[nH]2)cc1 | inactive
61 | Cc1ccccc1NC(=O)c1sc2nc3c(c(-c4ccco4)c2c1N)CCC3 | inactive
62 | Cn1c(-c2ccc3c(c2)OCO3)cnc1NCc1cccc(Cl)c1 | inactive
63 | CC(=O)c1c(C)n([O-])c2ccccc2[n+]1=O | inactive
64 | COC(=O)c1sccc1NC(=O)C1C2C=CC(O2)C1C(=O)O (stereo unspecified) | inactive
65 | COC(=O)c1ccc2nc(C(F)(F)F)[nH]c2c1 | inactive
66 | N#CCCN(C(=O)CN1C(=O)NC2(CCCC2)C1=O)c1ccccc1F | inactive
67 | O=C1C(Nc2ccccc2)=C/C(=N/S(=O)(=O)c2cccs2)c2ccccc21 | inactive
68 | COc1cc(C=O)ccc1OCCCOc1ccccc1[N+](=O)[O-] | inactive
69 | Cc1snc(S(=O)(=O)/C(C#N)=N\Nc2ccccc2)c1C#N | inactive
70 | Cc1ccsc1C=Nc1ccc(O)cc1 | inactive
71 | C(=Nc1ccc(Nc2ccccc2)cc1)c1ccc2ccccc2c1 | inactive
72 | Cc1nnc(NC(=O)CSc2ncnc3scc(-c4ccccc4)c23)s1 | inactive
73 | Cc1onc(-c2c(F)cccc2Cl)c1C(=O)Nc1cccc(Cn2cccn2)c1 | inactive
74 | CCOc1ccc(NC(=O)CCC(=O)n2nc(C)cc2C)cc1 | inactive
75 | COc1cc(OC)c(C(=O)Nc2ccc(S(=O)(=O)Nc3ncccn3)cc2)cc1OC | inactive
76 | COc1nccnc1NS(=O)(=O)c1ccc(NC(=S)NC(=O)c2cccnc2)cc1 | inactive
